According to PubChem BioAssay (EPA / NIEHS):
Results filed as inconclusive are left out. Calls of active or inactive are those of the source. How the source made its calls, unless noted: active means hit-call score of the fitted dose curve at least 0.9, where 1 is the maximum; inconclusive means response in the unintended direction; inactive means score below 0.9.

Legend:
[1] = ATG_M_61_CIS: Attagene CIS-FACTORIAL HepG2 Assay for M61 Transcription Factor (Internal Marker) (AID 2282937; active means hit-call score of the fitted dose curve at least 0.9, where 1 is the maximum; inactive means score below 0.9); settings: HepG2 Attagene CIS-FACTORIAL M61 internal marker reporter; actives raise or lower the signal
How it was run: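 Human liver HepG2, transient MRTU transfection (cis promoter elements), 24 h compound. Total RNA → oligo(dT) RT → PCR → FAM label → HpaI → CE. Internal background marker; bidirectional fitting, DMSO = baseline.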

[2] = ATG_GRE_CIS: Attagene CIS-FACTORIAL HepG2 Assay for human Glucocorticoid Response Elements (GRE) (AID 2282947; active means hit-call score of the fitted dose curve at least 0.9, where 1 is the maximum; inactive means score below 0.9); settings: HepG2 GRE cis-reporter, Attagene multiplex mRNA; actives raise or lower the signal
How it was run: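 HepG2 cells transiently transfected with multiple cis-promoter reporter units measure endogenous TF activity; 24 h compound exposure. Reporter mRNA quantified by RT-PCR, FAM labelling, HpaI digestion and capillary electrophoresis; bidirectional fit vs DMSO baseline.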

[3] = molecular target: Hepatocyte nuclear factor 6 (Homo sapiens) (UniProt Q9UBC0); test: ATG_HNF6_CIS: Attagene CIS-FACTORIAL HepG2 Assay for human Hepatocyte Nuclear Factor 6 (HNF6) (AID 2282952; active means hit-call score of the fitted dose curve at least 0.9, where 1 is the maximum; inactive means score below 0.9); settings: HepG2 Attagene cis-factorial HNF6 reporter transcription; actives raise or lower the signal
Hepatocyte nuclear factor 6 (Homo sapiens), sequence (Q9UBC0 whole entry, looked up, the tested form may be a part): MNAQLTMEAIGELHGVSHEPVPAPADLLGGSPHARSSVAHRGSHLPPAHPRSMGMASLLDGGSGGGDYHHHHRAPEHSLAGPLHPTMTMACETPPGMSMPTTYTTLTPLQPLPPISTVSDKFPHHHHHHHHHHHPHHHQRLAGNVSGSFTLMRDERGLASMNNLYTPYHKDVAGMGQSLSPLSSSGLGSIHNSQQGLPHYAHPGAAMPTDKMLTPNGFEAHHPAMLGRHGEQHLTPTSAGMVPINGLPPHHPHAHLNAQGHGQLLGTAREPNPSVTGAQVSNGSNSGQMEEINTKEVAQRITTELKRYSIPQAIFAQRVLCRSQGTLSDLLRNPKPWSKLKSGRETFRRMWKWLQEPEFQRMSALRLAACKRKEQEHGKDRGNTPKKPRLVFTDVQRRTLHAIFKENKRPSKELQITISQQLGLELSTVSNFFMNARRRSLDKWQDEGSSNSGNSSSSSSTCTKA
How it was run: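 Reporter mRNA induction or loss in HepG2 after 24 h exposure; transient cis-MRTU transfection; fragments quantified by capillary electrophoresis; bidirectional analysis, DMSO as negative control.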

[4] = ATG_MRE_CIS: Attagene CIS-FACTORIAL HepG2 Assay for human Metal Responsive Element (MRE) (AID 2282954; active means hit-call score of the fitted dose curve at least 0.9, where 1 is the maximum; inactive means score below 0.9); settings: HepG2 MRE cis-reporter transcription, Attagene multiplex; actives raise or lower the signal
How it was run: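 HepG2 cells transiently transfected with multiple cis-element reporter units measure endogenous MTF1-driven transcription. After 24 h compound exposure, reporter mRNA is quantified by RT-PCR with 6-FAM labelling, HpaI digestion and capillary electrophoresis; bidirectional fits versus DMSO.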

[5] = molecular target: Hepatocyte nuclear factor 4-alpha (Homo sapiens) (UniProt P41235); test: ATG_HNF4a_TRANS: Attagene TRANS-FACTORIAL HepG2 Assay for human Hepatocyte Nuclear Factor 4 alpha (HNF4a) (AID 2282982); settings: HepG2 HNF4a transactivation reporter, mRNA readout
Hepatocyte nuclear factor 4-alpha (Homo sapiens), sequence (P41235 whole entry, looked up, the tested form may be a part): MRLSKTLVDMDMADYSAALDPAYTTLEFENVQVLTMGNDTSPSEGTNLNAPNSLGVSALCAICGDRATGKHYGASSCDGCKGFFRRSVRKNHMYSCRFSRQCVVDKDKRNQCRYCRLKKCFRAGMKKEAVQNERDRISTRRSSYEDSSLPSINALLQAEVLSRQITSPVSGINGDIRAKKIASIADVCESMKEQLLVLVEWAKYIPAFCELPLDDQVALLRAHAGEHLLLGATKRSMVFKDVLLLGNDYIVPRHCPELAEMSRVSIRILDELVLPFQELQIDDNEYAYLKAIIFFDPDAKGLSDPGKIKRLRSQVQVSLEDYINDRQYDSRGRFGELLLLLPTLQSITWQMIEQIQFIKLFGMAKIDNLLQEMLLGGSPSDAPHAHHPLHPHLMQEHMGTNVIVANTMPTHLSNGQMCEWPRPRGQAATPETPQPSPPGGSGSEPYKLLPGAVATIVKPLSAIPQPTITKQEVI
How it was run: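 HepG2 cells transiently transfected with multiplexed GAL4-UAS reporter units responsive to chimeric NR-GAL4 proteins; compound exposure 24 h. Reporter mRNA quantified by RT-PCR, 6-FAM labelling, HpaI digestion and capillary electrophoresis; gain of signal versus DMSO baseline.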

[6] = ATG_M_06_TRANS: Attagene TRANS-FACTORIAL HepG2 Assay for M06 Transcription Factor (Internal Marker) (AID 2282983); settings: HepG2 Attagene TRANS M06 internal marker reporter
How it was run: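 Measured by capillary electrophoresis of fluorescently labelled RT-PCR products, this endpoint reflects reporter mRNA in HepG2 cells harbouring exogenous NR-GAL4 reporter constructs after 24 h exposure, with DMSO as baseline.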

[7] = molecular target: Myc proto-oncogene protein (Homo sapiens) (UniProt P01106); test: ATG_Myc_CIS: Attagene CIS-FACTORIAL HepG2 Assay for human Myelocytomatosis (Myc) Proto-Oncogene Transcription Factor (AID 2282990; active means hit-call score of the fitted dose curve at least 0.9, where 1 is the maximum; inactive means score below 0.9); settings: HepG2, Attagene cis-reporter transcription factor activity; actives raise or lower the signal
Myc proto-oncogene protein (Homo sapiens), sequence (P01106 whole entry, looked up): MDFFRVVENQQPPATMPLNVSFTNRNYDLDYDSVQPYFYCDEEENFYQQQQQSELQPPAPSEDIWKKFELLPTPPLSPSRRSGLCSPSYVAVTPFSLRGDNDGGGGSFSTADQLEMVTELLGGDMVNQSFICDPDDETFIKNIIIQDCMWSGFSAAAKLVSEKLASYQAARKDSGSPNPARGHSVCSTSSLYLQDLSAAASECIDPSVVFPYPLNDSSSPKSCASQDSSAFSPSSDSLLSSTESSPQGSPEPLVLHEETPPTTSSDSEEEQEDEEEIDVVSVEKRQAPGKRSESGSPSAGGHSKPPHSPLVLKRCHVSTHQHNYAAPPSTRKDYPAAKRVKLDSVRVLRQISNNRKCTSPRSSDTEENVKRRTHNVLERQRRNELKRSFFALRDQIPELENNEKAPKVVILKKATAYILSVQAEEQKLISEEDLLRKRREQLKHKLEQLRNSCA
How it was run: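 DMSO-normalised, bidirectionally fitted reporter mRNA signal. HepG2 cells transfected with cis reporter constructs, treated 24 h; transcripts detected by RT-PCR, 6-FAM primer extension and CE.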

[8] = ATG_NF_kB_CIS: Attagene CIS-FACTORIAL HepG2 Assay for human Nuclear Factor Kappa B (NF-kB) (AID 2282991; active means hit-call score of the fitted dose curve at least 0.9, where 1 is the maximum; inactive means score below 0.9); settings: HepG2 Attagene cis-factorial NF-kB reporter mRNA; actives raise or lower the signal
How it was run: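 Transient MRTU transfection of human HepG2 liver cells → 24 h chemical exposure → total RNA, oligo(dT) RT → PCR, 6-FAM primer extension, HpaI digest 2 h 37 C → CE fragment analysis. Bidirectional fitting, DMSO negative control.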

[9] = molecular target: human Peroxisome Proliferator-activated Receptor alpha (PPARa), PPARA (gene 5465) (UniProt Q07869); test: ATG_PPARa_TRANS: Attagene TRANS-FACTORIAL HepG2 Assay for human Peroxisome Proliferator-activated Receptor alpha (PPARa) (AID 2283001);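 on AC50: potency for gain of reporter signal over DMSO so agonist or activator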
human Peroxisome Proliferator-activated Receptor alpha (PPARa), PPARA (gene 5465), sequence (Q07869 whole entry, looked up, the tested form may be a part): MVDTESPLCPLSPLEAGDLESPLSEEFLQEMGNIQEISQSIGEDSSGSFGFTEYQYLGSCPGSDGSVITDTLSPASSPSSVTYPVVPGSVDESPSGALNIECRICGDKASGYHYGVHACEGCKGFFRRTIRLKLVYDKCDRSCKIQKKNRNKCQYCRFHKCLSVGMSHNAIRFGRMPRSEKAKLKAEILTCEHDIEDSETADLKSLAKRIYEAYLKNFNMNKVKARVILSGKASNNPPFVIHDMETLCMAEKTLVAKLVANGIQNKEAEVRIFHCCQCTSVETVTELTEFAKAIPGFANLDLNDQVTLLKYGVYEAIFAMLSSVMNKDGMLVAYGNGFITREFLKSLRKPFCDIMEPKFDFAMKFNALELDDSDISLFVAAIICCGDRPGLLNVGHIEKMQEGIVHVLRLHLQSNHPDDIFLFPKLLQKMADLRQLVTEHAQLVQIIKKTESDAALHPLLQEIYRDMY
How it was run: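 HepG2 cells transiently transfected with multiplexed GAL4-UAS reporter units and chimeric NR-Gal4 constructs were dosed for 24 h. Reporter mRNA was measured by RT-PCR with fluorescent labelling and capillary electrophoresis; gain of signal fitted against DMSO.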

[10] = molecular target: Peroxisome proliferator-activated receptor gamma (Homo sapiens) (UniProt P37231); test: ATG_PPARg_TRANS: Attagene TRANS-FACTORIAL HepG2 Assay for human Peroxisome Proliferator-activated Receptor-gamma (PPARg) (AID 2283007)
Peroxisome proliferator-activated receptor gamma (Homo sapiens), sequence (P37231 whole entry, looked up, the tested form may be a part): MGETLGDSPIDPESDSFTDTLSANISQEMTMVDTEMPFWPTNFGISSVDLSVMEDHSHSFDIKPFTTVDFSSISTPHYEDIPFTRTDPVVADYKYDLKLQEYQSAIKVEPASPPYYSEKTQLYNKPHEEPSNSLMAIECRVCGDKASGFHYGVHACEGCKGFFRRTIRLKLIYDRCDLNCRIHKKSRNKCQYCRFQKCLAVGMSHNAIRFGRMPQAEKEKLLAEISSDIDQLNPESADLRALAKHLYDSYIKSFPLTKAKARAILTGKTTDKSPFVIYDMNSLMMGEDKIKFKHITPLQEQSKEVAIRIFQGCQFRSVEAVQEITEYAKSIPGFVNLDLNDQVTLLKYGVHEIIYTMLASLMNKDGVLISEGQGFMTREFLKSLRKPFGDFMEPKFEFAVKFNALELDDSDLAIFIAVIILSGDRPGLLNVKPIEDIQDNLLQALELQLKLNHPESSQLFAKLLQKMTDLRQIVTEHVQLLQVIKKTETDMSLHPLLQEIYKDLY
How it was run: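 Transient transfection of HepG2 with GAL4-UAS-driven reporter units; chemical dosing 24 h; total RNA → oligo(dT) RT → PCR with reporter primers → 6-FAM primer extension → HpaI digest 2 h 37 C → capillary electrophoresis. Positive direction vs DMSO.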

[11] = molecular target: Nuclear receptor subfamily 1 group I member 2 (Homo sapiens) (UniProt O75469); test: ATG_PXR_TRANS: Attagene TRANS-FACTORIAL HepG2 Assay for human Pregnane X Receptor (PXR) (AID 2283008)
Nuclear receptor subfamily 1 group I member 2 (Homo sapiens), sequence (O75469 whole entry, looked up, the tested form may be a part): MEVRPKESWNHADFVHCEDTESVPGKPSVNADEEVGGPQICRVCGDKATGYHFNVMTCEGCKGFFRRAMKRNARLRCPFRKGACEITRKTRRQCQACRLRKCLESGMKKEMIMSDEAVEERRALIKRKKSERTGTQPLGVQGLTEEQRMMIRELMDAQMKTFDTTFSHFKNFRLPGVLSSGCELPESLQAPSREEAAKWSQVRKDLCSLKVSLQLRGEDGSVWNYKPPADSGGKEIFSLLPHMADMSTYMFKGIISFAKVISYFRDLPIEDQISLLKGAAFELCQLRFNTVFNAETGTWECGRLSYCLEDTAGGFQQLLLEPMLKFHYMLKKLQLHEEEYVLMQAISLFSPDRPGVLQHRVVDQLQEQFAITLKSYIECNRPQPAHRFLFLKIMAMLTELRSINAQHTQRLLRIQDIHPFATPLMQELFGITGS
How it was run: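 HepG2 cells transiently transfected with GAL4-UAS reporter units and PXR-Gal4 chimera, exposed 24 h. Reporter mRNA quantified by RT-PCR, fluorescent labelling, HpaI digestion and capillary electrophoresis; gain of signal vs DMSO.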

[12] = molecular target: Cellular tumor antigen p53 (Homo sapiens) (UniProt P04637); test: TOX21_p53_BLA_p2_ratio: Tox21 HCT-116 p53 Agonism Beta-lactamase Assay, Ratio, Phase 2 (AID 2283592)
Cellular tumor antigen p53 (Homo sapiens), sequence (P04637 whole entry, looked up): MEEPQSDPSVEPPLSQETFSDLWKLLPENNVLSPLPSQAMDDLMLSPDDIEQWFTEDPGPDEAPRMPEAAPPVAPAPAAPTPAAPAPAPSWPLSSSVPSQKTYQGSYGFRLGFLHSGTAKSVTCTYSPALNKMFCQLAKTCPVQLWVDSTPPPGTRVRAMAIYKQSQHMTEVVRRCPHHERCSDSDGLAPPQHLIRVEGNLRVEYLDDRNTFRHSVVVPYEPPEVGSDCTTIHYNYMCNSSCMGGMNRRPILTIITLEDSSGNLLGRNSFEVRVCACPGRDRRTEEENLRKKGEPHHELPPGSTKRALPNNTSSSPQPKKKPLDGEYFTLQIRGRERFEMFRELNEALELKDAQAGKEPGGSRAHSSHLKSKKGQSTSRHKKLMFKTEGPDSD
How it was run: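 An inducible beta-lactamase reporter in HCT116 cells signals p53 pathway activation. After 16 h chemical exposure at 37C, cells load CCF4-AM substrate for 2 h at room temperature; activity is the cleaved/uncleaved emission ratio relative to DMSO.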

[13] = molecular target: Cellular tumor antigen p53 (Homo sapiens) (UniProt P04637); test: TOX21_p53_BLA_p3_ratio: Tox21 HCT-116 p53 Agonism Beta-lactamase Assay, Ratio, Phase 3 (AID 2283596)
How it was run: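 HCT116 p53-bla cells (4000/well) given compound in DMSO (217-fold dilution) after 5 h, incubated 16 h at 37C. CCF4-AM substrate 2 h at room temperature; 460/530 nm emission ratio, gain fitted against DMSO.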

[14] = molecular target: Cellular tumor antigen p53 (Homo sapiens) (UniProt P04637); test: TOX21_p53_BLA_p5_ratio: Tox21 HCT-116 p53 Agonism Beta-lactamase Assay, Ratio, Phase 5 (AID 2283599)
How it was run: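 HCT-116 cells carrying a p53-inducible beta-lactamase reporter were seeded at 4000 cells/well and dosed after 5 h with compound in DMSO (217-fold dilution). After 16 h at 37C, CCF4-AM substrate was added for 2 h, and the 460/530 nm emission ratio was scored as gain-of-signal versus DMSO.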

[15] = TOX21_p53_BLA_p5_viability: Viability Assessment in the Tox21 HCT-116 p53 Agonism Beta-lactamase Assay, Phase 5 (AID 2283600)
How it was run: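 Counter-readout for cytotoxicity: ATP-dependent luminescence from CellTiter-Glo, read in the beta-lactamase wells after 30 min at RT, following a 16 h compound exposure at 37C.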

[16] = molecular target: Cellular tumor antigen p53 (Homo sapiens) (UniProt P04637); test: TOX21_p53_BLA_p4_ratio: Tox21 HCT-116 p53 Agonism Beta-lactamase Assay, Ratio, Phase 4 (AID 2283601)
How it was run: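 HCT116 cells carrying an inducible beta-lactamase reporter were plated at 4000 cells/well, rested 5 h, then exposed to compounds in DMSO (217-fold dilution) for 16 h at 37C. CCF4-AM substrate was loaded 2 h at room temperature; 460/530 nm emission ratio scored gain-of-signal versus DMSO.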

[17] = ATG_PBREM_CIS: Attagene CIS-FACTORIAL HepG2 Assay for human Phenobarbital-responsive Enhancer Module (PBREM) (AID 2282955; active means hit-call score of the fitted dose curve at least 0.9, where 1 is the maximum; inactive means score below 0.9); settings: HepG2 PBREM cis-reporter, Attagene multiplexed transcription; actives raise or lower the signal
How it was run: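 Endogenous transcription factors in human liver HepG2 cells drive a PBREM cis-element reporter, whose transcript level after 24 h treatment is quantified by RT-PCR with capillary electrophoresis; activity fitted in both directions against DMSO.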

[18] = molecular target: Paired box protein Pax-6 (Homo sapiens) (UniProt P26367); test: ATG_Pax6_CIS: Attagene CIS-FACTORIAL HepG2 Assay for human Paired Box 6 (PAX6) (AID 2282956; active means hit-call score of the fitted dose curve at least 0.9, where 1 is the maximum; inactive means score below 0.9); settings: HepG2 CIS-FACTORIAL PAX6 reporter transcription, RNA readout; actives raise or lower the signal
Paired box protein Pax-6 (Homo sapiens), sequence (P26367 whole entry, looked up): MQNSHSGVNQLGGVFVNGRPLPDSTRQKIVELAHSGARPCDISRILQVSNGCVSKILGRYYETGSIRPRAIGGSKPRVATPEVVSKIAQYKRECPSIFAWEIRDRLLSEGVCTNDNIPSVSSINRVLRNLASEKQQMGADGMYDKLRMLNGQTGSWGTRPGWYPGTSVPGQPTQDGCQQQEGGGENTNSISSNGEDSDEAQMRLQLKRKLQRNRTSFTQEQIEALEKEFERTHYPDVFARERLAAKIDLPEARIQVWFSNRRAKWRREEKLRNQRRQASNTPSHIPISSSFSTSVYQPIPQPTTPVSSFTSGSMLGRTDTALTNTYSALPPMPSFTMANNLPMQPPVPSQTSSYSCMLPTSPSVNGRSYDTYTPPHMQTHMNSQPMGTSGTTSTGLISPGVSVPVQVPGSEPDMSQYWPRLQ
How it was run: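 HepG2 cells transiently transfected with cis-promoter-driven multiplexed reporter units sensing endogenous transcription factor activity; 24 h chemical exposure. Reporter mRNA quantified by RT-PCR, 6-FAM labelling, HpaI digestion and capillary electrophoresis; bidirectional fit versus DMSO baseline.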

[19] = ATG_RORE_CIS: Attagene CIS-FACTORIAL HepG2 Assay for human RAR-related Orphan Receptor Element (RORE) (AID 2282959; active means hit-call score of the fitted dose curve at least 0.9, where 1 is the maximum; inactive means score below 0.9); settings: HepG2 Attagene cis-factorial RORE reporter, mRNA; actives raise or lower the signal
How it was run: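 Transient MRTU transfection of human HepG2 liver cells (FuGene 6); 24 h compound exposure; TriZol RNA, oligo(dT) RT, PCR, FAM labeling, HpaI cut, CE fragment analysis. DMSO = negative control/baseline.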

[20] = molecular target: human Retinoid X Receptor beta (RXRb), RXRB (gene 6257) (UniProt P28702); test: ATG_RXRb_TRANS: Attagene TRANS-FACTORIAL HepG2 Assay for human Retinoid X Receptor beta (RXRb) (AID 2283013)
human Retinoid X Receptor beta (RXRb), RXRB (gene 6257), sequence (P28702 whole entry, looked up): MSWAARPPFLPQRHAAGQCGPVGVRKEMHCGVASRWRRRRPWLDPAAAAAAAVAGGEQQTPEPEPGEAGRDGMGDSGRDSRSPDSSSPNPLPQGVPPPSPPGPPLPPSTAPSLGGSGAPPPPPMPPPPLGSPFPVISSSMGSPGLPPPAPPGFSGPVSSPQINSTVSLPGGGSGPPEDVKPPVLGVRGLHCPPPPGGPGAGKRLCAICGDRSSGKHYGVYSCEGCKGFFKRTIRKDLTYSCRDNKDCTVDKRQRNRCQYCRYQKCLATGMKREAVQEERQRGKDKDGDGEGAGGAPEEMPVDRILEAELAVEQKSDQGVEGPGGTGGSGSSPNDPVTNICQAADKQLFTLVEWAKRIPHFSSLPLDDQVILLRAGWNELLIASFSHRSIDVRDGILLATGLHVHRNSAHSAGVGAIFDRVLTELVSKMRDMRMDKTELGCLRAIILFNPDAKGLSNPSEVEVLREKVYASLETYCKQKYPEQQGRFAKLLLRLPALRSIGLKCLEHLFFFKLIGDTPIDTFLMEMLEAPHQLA
How it was run: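 Multiplexed TRANS reporter assay in HepG2; 24 h dosing; reporter mRNA by RT-PCR/CE fluorescence; gain-of-signal relative to DMSO.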

Measured: AC50

O=[N+]([O-])c1cc(C(F)(F)F)c(Cl)c([N+](=O)[O-])c1Cl
active: [4] 5.11 µM | [5] 11.1 µM | [8] 3.71 µM | [9] 52.5 µM | [10] 8.34 µM | [12] 13.3 µM | [13] 22.2 µM | [14] 21 µM | [15] 46.1 µM | [16] 21.9 µM
inactive: [1] | [2] | [3] | [6] | [7] | [11]

[Cl-].[Cl-].[Cl-].[Yb+3]
inactive: [1] | [3] | [4] | [5] | [7] | [10] | [11]

CCC[N+](=O)[O-]
not listed: [2] | [4] | [7] | [9] | [10] | [20]
inactive: all other assays above

c1ccc2c(c1)CCCC2
not listed: [1] | [4] | [6] | [9] | [10] | [11] | [20]
inactive: all other assays above

CNC(=O)Oc1cc(C)c(SC)c(C)c1
active: [4] 74.2 µM | [11] 13.3 µM | [20] 30.2 µM
inactive: [2] | [3] | [17] | [19] | [5] | [6] | [8] | [9]

CCC(C)c1cc(C(C)(C)C)cc(-n2nc3ccccc3n2)c1O (configuration not stated)
active: [20] 8.72 µM
not listed: [4] | [9] | [12] | [13] | [14] | [15] | [16] | [17]
inactive: all other assays above

CCOC(=O)COc1ccc(Cl)cc1Cl
not listed: [5] | [7] | [9] | [10] | [19] | [20]
inactive: all other assays above

C=Cc1cccc(CCl)c1
active: [2] 100 µM
not listed: [1] | [4] | [6] | [10] | [11] | [13] | [18] | [19]
inactive: all other assays above

CN1C[C@H](C(=O)N[C@]2(C)O[C@@]3(O)[C@@H]4CCCN4C(=O)[C@H](Cc4ccccc4)N3C2=O)C=C2c3cccc4[nH]cc(c34)C[C@H]21
inactive: [2] | [3] | [17] | [18] | [7] | [8] | [13] | [14] | [15] | [16]
active: [11] 0.534 µM

O=[N+]([O-])O
inactive: [2] | [3] | [18] | [5] | [6] | [10] | [15]
